Measured values reported in PubChem BioAssay AID624351 (Southern Research Specialized Biocontainment Screening …, 2012).
Out of some 2,400 compounds screened, about 1,400 (58%) were called active. The set was probably picked from earlier hits. This is one part of the list. A number with no mark means an inactive call.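 How the source made its calls: active means inhibition of 30% or more at any tested dose; inconclusive means primary hits over the limit that were never retested; inactive means the rest.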

Experiment: coupled detection enzyme interference, dose response, artefact control for MgcRacGAP inhibitor project, biochemical, coupled enzyme counter-screen (AID 624351);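 further: signal is the ADP detection kit reading of free GDP without any GAP enzyme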;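 on inhibition: 0% = median positive control wells and 100% = median negative control wells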
Details: ADP Hunter coupled enzyme counter-screen, fluorescence, no MgcRacGAP; series mostly up to 80 µM

Structure (SMILES)	inhibition	IC50
COc1cc(C=C2C(=O)c3ccccc3C2=O)cc(OC)c1OC		inactive
COc1cccc(OC)c1OCCCN1CCOCC1		inactive
COc1cc(/C=N\NC(=O)CC(=O)NCCc2ccccc2)ccc1O		29.2 µM (active)
O=C(Cc1coc2cc(O)ccc12)NNC(=O)c1cccs1		33.8 µM (active)
O=S(=O)(NC1=NCCCCC1)c1ccc2sc(NS(=O)(=O)c3ccc4ccccc4c3)nc2c1		inactive
Cc1cc(=O)[nH]c2c(N=Nc3ccc(O)cc3)c(N)nn12		13.2 µM (active)
CCOC(=O)N1CCC(N2CCN(S(=O)(=O)c3ccc4ccccc4c3)CC2)CC1		inactive
O=C(CN1CCN(c2ccc(O)cc2)CC1)Nc1ccccc1C(=O)NCCc1ccccc1		32.9 µM (active)
CCOc1cc(/C=N/n2cnnc2)ccc1O		34 µM (active)
C[n+]1c2cc(N)ccc2cc2ccc(N)cc21		inactive
COc1cc(/C=N/Nc2nc(N3CCCC3)nc(N3CCCC3)n2)ccc1O		79.1 µM (active)
Nc1nc2c(s1)CCc1ccccc1-2		48.5 µM (active)
Nc1n[nH]c(N)c1N=Nc1ccc2c(c1)OCO2		38 µM (active)
COc1ccccc1NS(=O)(=O)c1cc(N)ccc1N1CCCC1		75.2 µM (active)
C/C(=N\Nc1nc2ccccc2[nH]1)c1ccc(C)o1		82.2 µM (active)
C=CCc1cccc(C=Nc2cc(Br)ccc2O)c1O		16.2 µM (active)
CCOc1ccc(CN2CCN(Cc3c[nH]c4ccccc34)CC2)cc1		inactive
CCn1c(SCC(=O)Nc2ccc(N(C)C)cc2)nnc1-c1cccc(C)c1		70.3 µM (active)
O=C(CCC1CCCC1)N1CCN(C2CCCC2)CC1		inactive
CCC(=Nc1ccc(N)cc1)C1=C(O)C(C(=O)OC)C(C)(C)CC1=O (centres undefined)		7.76 µM (active)
N/N=C(\Cc1cscn1)c1ccc(O)cc1O		67.8 µM (active)
COc1cc(CNc2ccc(N3CCOCC3)cc2)cc(Br)c1OC		12.5 µM (active)

Structure (SMILES)	inhibition	IC50
C=CCc1cc(Cl)ccc1OCCn1ccnc1		inactive
Oc1ccc(-c2csc(Nc3ccccn3)n2)c(O)c1		63.3 µM (active)
COc1cc(-c2nc3ccccn3c2NCC2CCCO2)ccc1O (centres undefined)		inactive
O=C1ON=C(c2ccccc2)/C1=C/c1ccco1		inactive
S=c1[nH]cc2cnccn12		72.1 µM (active)
O=C(Cc1ccc(Cl)cc1)N/N=C/c1ccc(O)c(O)c1		19.4 µM (active)
CC(NCc1ccc(S(N)(=O)=O)cc1)C(=O)N1c2ccccc2CC1C (centres undefined)		inactive
CCOc1cc(-c2nc3ccccc3s2)ccc1O		48.6 µM (active)
Cc1cnc(NC(=O)C(C)N2CCN(C)CC2)s1 (centres undefined)		inactive
COc1cc(/C=N/NC(=O)CCNC(=O)c2ccccc2Cl)ccc1O		32.2 µM (active)
CC(=O)N1CCN(c2ccc(NCc3ccc(C(C)C)cc3)cc2)CC1		8.85 µM (active)
O=C(CNCc1ccccn1)Nc1cc(C(F)(F)F)ccc1N1CCOCC1		inactive
COc1cccc(CN2CCN(C(=O)c3ccco3)CC2)c1OC		inactive
CCOC(=O)C1(C)C=C(Nc2ccc(O)cc2)C(=O)N1c1ccc(O)cc1 (centres undefined)		19.6 µM (active)
O=S(=O)(O)c1cc(O)c2ccc(Nc3ccccc3)cc2c1		inactive
C#CCOCCOCCOCCNc1nc(N2CCN(C(=O)C([C@@H](C)O)n3cc([C@@H](N)CCCCN)nn3)CC2)nc(N2CCN(C(=O)[C@H](CO)n3cc([C@@H](N)C(C)C)nn3)CC2)n1 (some centres undefined)		inactive
Cc1ccccc1N1C(S)=C(C#N)C(=O)NC12CCCCC2		inactive
Cc1ccc(NCc2ccco2)cc1C		inactive
CN(C)CCCC1Sc2ccccc2Sc2ccccc21 (centres undefined)		inactive
CCOc1cc(C=NNC(=O)c2cccc(S(=O)(=O)N3CCCC3)c2)ccc1O		32.6 µM (active)
CS(=O)(=O)C1=NSC2=NC(=O)/C(=C\c3ccc(OC(=O)c4ccco4)c(Br)c3)C(=N)N21		inactive
CCN1CCN(CCCCOc2ccccc2F)CC1		inactive

Structure (SMILES)	inhibition	IC50
Cc1cc(NCCCCCCCNc2cc(C)nc3cc([N+](=O)[O-])ccc23)c2ccc([N+](=O)[O-])cc2n1		inactive
COc1cc(/C=C/C(=O)OCC(=O)c2ccc(OC(F)F)cc2)ccc1O		58.2 µM (active)
CN=c1scc(C)n1/N=C/c1cc(Br)c(O)c(OC)c1		12.6 µM (active)
C/C(=C\C(=O)c1cccnc1)Nc1ccc(O)cc1		13.6 µM (active)
CCOC(=O)N/N=C/c1ccc(N(CC)CC)cc1O		81.2 µM (active)
CCN(CC)CCCNCC(=O)Nc1cc(C)on1		inactive
Nc1cccc2c(O)cc(S(=O)(=O)O)cc12		inactive
O=C(O)C1Nc2c(O)cc(Cl)c([N+](=O)[O-])c2C2C=CCC12 (centres undefined)		inactive
COc1ccc(C(=O)/C=C(\C)Nc2ccc(NC(C)=O)cc2)cc1		inactive
S=C(c1ccccc1)N1CCN(c2ccccc2)CC1		inactive
O=c1[nH]c2ccccc2n2c(=S)[nH]nc12		78.8 µM (active)
COc1cc(/C=N/NC(=O)c2ccc(=O)[nH]n2)ccc1O		26.3 µM (active)
Cc1cccc(-n2nc3c(c2NC(=O)c2ccco2)CSC3)c1C		inactive
CC(=O)N1CCN(c2ccc(NCc3ccc(Br)o3)cc2)CC1		12.4 µM (active)
COc1ccc(/C=N/NC(=O)c2cccc(S(=O)(=O)N3CCCC3)c2)cc1O		55.4 µM (active)
COc1cc(/C=C/C(=O)OCc2cn3cc(Cl)ccc3n2)ccc1O		36.2 µM (active)
ON=C1c2ccccc2-c2ccc(O)cc21		36.5 µM (active)
COc1cc(CN(C)CCc2ccccn2)cc(OC)c1OC		inactive
CCn1c2ccccc2c2cc(N)ccc21		inactive
Cc1oc(-c2ccccc2)cc1C(=O)Nc1ccc(N(C)C)cc1		65.5 µM (active)
CC[n+]1c(/C=C/N(C)c2ccccc2)oc2ccc(Cl)cc21		inactive
CC1=CC(c2ccccc2)NC(=S)N1 (centres undefined)		inactive

Structure (SMILES)	inhibition	IC50
CCN(CC)CC(C)(C)C(=O)/C=C/c1ccc(/C=C/C(=O)C(C)(C)CN(CC)CC)cc1		inactive
O=C1/C(=C\c2ccccc2)CN(C(=O)CCN2CCCCC2)C/C1=C/c1ccccc1		inactive
CC1CCCCN1CC(=O)Nc1ccc(N2CCCCCC2)cc1 (centres undefined)		inactive
CCOc1cc(/C=N/NC(=O)c2ccc(=O)n(C)c2)ccc1O		60.4 µM (active)
COc1ccc(CCNc2nc(=S)[nH]c3cc(OC)c(OC)cc23)cc1OC		inactive
CCCCN(CC)CCNC(=O)CCC(=O)Nc1ccc2nc(N3CCN(C)CC3)cc(C)c2c1		inactive
COc1cc(/C=N/NC(=O)CCn2nnc3ccccc32)ccc1O		53.8 µM (active)
CCCCN(CC)CCNC(=O)c1cc2c(-c3ccc(Cl)cc3)nn(C)c2s1	22.5% [at 40 µM]	
Cc1ccc(/C=[N+](\[O-])c2ccc(N(C)C)cc2)c2nsnc12		16.1 µM (active)
CCOC(=O)Nc1ccc(OC(=O)Oc2ccc(NC(=O)OCC)cc2)cc1		41.3 µM (active)
CC1(C)CC(=O)C=C(Nc2ccc(O)cc2)C1		25.9 µM (active)
Oc1ccc(N2CCN(C(c3cccs3)c3nnnn3CCc3ccccc3)CC2)cc1 (centres undefined)		45.2 µM (active)
COc1cc(/C=C/c2ccc3cccc(O)c3n2)ccc1O		81.5 µM (active)
Cc1ccc(/C=C2/C(=O)ON=C2c2ccccc2)o1		inactive
Cc1cc(C)c(C)c(OCCNCc2ccccc2)c1		inactive
CCOCCCNC(=S)N1CCN(Cc2ccc3c(c2)OCO3)CC1		inactive
Oc1ccc(-c2csc(NCc3ccco3)n2)cc1		24 µM (active)
COc1ccc2cc(C(=O)Nc3ccc(O)cc3)sc(=O)c2c1OC		24.8 µM (active)
COc1cc(/C=C/C(=O)OCC(=O)Nc2ccc(S(=O)(=O)N3CCCC3)cc2)ccc1O		45.7 µM (active)
CCN(CC)CCOC(=O)c1ccc(N/C=C(/C#N)c2nc(-c3ccc4c(c3)OCO4)cs2)cc1		inactive
CCOc1cc(/C=C2/NC(=O)N(Cc3ccccc3F)C2=O)ccc1O		50 µM (active)
COc1cc(/C=N/N=C2\CC3CCC2(C)C3(C)C)ccc1O (centres undefined)		45.7 µM (active)

Structure (SMILES)	inhibition	IC50
O=C(Nc1ccccc1)c1cccc(-c2nnc(-c3ccccc3)o2)c1		inactive
O=C(O)c1c2c(nc3ccccc13)/C(=C/c1ccc(O)cc1)CCC2		60.2 µM (active)
COc1cc2c(cc1OC)C(c1cc(Br)c(OC)c(OC)c1)CC(=O)N2 (centres undefined)		inactive
COc1ccc2c(c1OC)C(=O)OC2CC(=O)c1ccc(O)c(O)c1 (centres undefined)		58.7 µM (active)
CC(=O)N1CCN(c2ccc(NCc3ccc4c(c3)OCO4)cc2)CC1		9.9 µM (active)
COCCNCC(=O)Nc1nc(C)cs1		inactive
CN(C)c1ccc(-n2cccc2/C=C/[N+](=O)[O-])cc1		inactive
COCC(C)NCc1ccccc1C (centres undefined)		inactive
CCN(CC)CCOC(=O)c1ccc(N/C=C(/C#N)c2nc(-c3ccc(OC)c(OC)c3)cs2)cc1		inactive
Nc1ccc(OCCc2ccccc2)cc1		37.5 µM (active)
CCN1CCN(CC(O)COC(c2ccccc2)c2ccccc2C)CC1 (centres undefined)		inactive
O=[N+]([O-])c1ccccc1Nc1ccc(O)cc1		16.3 µM (active)
O=C1C=CC(=O)c2c(O)c(N3CCN(CCOCCO)CC3)c(Br)c(O)c21		inactive
COc1ccc(N2CCC(CNC(=S)Nc3cccc(C)c3)C2)cc1 (centres undefined)		72.2 µM (active)
O=C(c1ccc(OCCN2CCCCC2)cc1)c1c(-c2ccc(O)cc2)sc2cc(O)ccc12		31.6 µM (active)
Nc1ccc2nc(C3CCCCC3)[nH]c2c1		71.9 µM (active)
CN(C)c1nc(Oc2ccc(/C=N/O)cc2)nc(N(C)C)n1		inactive
CCOc1cc(/C=N\NC(=O)CC(=O)NCCc2ccccc2)ccc1O		46 µM (active)
CCN1CCN(CC(=O)Nc2nc3ccc(OC)cc3s2)CC1		inactive
COc1ccc(N2C(=O)/C(=C/N(C)C)NC2=S)cc1		77.5 µM (active)
CCn1c(=S)[nH]c2sc3c(c2c1=O)CCCC3		35 µM (active)
